Key:
Test in all cases: DAPPL (digital affinity profiling via proximity ligation, sequencing); 10 mM Tris-HCl pH 7.5, 50 mM NaCl, 1 mM DTT, 4% glycerol, room temperature, 30 min; GST-TFs on glutathione beads, 16-mer random dsDNA library, 0.1% formaldehyde crosslink after washing; high values mean tight binding
Conditions in all cases: protein: recombinant; tags: N-terminal GST; dsDNA, one strand shown
[1] = target: T1, FLI1 (Homo sapiens, UniProt Q01543 1-452)
T1 sequence: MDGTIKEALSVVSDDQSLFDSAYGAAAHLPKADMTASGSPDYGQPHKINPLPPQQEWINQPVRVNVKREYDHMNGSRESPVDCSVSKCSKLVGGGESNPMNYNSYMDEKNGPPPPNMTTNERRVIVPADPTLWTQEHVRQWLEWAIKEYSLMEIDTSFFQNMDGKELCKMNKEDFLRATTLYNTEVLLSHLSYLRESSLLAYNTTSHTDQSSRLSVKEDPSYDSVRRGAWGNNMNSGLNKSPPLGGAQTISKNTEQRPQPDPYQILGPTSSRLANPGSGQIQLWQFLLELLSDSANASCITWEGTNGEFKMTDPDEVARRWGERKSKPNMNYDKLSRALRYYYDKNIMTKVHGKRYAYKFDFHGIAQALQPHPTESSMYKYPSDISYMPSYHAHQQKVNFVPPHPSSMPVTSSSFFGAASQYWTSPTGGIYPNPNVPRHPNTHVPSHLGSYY
How it was run: (§1)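 The binding signal reported is, for every hexamer, its read frequency for a factor over its read frequency for the tag-only sample. Reads came from pools of yeast-expressed, GST-fused human transcription factors on glutathione beads, barcoded with DNA and mixed with that sample, which were incubated with 200 nmole of a random double-stranded 16-mer DNA library in Tris/NaCl/DTT/glycerol buffer at room temperature for 30 min. After washing, the pools were crosslinked with 0.1% formaldehyde, proximity-ligated with BsaI/T4 ligase for 1 h at 37 °C, PCR-amplified and sequenced on an Illumina NextSeq500.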

[2] = target: T2, ELK1 (Homo sapiens, UniProt P19419 1-428)
T2 sequence: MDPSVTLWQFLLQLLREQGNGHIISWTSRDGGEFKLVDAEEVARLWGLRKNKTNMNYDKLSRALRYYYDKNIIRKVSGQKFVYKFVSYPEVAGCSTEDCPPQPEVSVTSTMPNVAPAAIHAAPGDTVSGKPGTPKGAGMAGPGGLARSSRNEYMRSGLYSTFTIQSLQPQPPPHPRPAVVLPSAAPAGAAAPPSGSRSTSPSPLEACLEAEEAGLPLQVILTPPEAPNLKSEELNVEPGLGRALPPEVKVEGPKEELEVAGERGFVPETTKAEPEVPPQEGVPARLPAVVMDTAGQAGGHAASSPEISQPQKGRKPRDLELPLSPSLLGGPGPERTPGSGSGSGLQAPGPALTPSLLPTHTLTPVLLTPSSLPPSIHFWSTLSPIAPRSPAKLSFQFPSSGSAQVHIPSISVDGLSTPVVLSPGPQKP
How it was run: as §1

[3] = target: T3, GABPA (Homo sapiens, UniProt Q06546 1-454)
T3 sequence: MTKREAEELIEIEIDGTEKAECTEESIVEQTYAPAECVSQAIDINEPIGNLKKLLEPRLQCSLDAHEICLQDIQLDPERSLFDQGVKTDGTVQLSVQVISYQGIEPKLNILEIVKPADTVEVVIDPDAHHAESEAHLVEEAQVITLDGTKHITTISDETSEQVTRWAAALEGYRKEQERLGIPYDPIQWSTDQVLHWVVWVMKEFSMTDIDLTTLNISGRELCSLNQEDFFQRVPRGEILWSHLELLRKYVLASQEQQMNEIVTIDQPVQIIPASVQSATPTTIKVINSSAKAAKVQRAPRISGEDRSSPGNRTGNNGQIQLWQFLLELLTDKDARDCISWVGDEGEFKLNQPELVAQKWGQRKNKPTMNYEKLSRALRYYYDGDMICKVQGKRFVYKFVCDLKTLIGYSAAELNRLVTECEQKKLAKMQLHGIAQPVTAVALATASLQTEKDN
How it was run: as §1

[4] = target: T4, ERG (Homo sapiens, UniProt P11308 1-479)
T4 sequence: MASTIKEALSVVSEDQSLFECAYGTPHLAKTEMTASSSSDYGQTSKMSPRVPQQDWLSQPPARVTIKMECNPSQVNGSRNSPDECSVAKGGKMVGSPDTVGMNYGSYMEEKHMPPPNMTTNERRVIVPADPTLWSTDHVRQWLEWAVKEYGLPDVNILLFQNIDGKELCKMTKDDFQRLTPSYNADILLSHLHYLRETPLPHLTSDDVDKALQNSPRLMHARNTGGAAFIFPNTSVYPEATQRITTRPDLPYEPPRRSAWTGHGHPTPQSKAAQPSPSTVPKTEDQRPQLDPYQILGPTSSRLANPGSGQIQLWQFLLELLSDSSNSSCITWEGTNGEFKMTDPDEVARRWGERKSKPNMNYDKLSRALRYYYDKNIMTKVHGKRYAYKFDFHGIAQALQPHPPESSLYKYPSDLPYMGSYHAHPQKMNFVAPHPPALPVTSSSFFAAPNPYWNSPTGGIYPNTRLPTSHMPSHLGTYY
How it was run: as §1

[5] = target: ELF1 (Homo sapiens, UniProt P32519 1-619)
Sequence of ELF1 (P32519 whole entry): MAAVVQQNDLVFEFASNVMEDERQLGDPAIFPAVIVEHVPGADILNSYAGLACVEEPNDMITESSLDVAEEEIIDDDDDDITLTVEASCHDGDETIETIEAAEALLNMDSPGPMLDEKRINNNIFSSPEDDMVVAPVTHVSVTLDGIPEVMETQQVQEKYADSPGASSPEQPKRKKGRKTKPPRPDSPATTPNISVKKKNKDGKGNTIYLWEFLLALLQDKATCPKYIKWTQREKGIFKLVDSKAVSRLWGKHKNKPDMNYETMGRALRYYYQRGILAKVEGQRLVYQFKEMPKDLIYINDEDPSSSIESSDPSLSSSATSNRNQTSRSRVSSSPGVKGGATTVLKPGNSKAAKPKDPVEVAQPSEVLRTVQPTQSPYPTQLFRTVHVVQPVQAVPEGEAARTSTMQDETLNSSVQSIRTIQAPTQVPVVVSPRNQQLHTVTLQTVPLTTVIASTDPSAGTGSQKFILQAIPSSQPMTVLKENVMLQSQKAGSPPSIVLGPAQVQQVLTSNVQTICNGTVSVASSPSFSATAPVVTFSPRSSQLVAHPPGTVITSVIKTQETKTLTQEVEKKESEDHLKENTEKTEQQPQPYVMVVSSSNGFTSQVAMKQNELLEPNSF
How it was run: as §1

[6] = target: T5, EHF (Homo sapiens, UniProt Q9NZC4 1-300)
T5 sequence: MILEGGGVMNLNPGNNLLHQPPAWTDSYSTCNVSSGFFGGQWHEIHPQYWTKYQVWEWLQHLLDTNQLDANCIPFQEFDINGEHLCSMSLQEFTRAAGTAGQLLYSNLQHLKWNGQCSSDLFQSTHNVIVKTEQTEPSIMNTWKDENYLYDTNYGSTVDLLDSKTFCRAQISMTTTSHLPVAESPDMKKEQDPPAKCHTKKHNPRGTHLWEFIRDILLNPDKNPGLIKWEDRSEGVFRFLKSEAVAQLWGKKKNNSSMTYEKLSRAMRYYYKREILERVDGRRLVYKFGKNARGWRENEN
How it was run: as §1

[7] = target: SPI1 (Homo sapiens, UniProt P17947 1-270)
How it was run: as §1

[8] = target: SPIB (Homo sapiens, UniProt Q01892 1-262)
Sequence of SPIB (Q01892 whole entry): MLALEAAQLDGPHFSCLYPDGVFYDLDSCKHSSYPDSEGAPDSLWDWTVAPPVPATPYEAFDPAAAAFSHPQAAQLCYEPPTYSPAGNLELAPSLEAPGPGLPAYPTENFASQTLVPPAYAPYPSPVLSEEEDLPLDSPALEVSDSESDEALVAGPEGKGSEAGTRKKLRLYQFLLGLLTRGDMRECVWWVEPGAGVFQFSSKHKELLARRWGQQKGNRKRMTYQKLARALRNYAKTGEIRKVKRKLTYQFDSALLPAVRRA
How it was run: as §1

[9] = target: T6, ELK3 (Homo sapiens, UniProt P41970 1-407)
T6 sequence: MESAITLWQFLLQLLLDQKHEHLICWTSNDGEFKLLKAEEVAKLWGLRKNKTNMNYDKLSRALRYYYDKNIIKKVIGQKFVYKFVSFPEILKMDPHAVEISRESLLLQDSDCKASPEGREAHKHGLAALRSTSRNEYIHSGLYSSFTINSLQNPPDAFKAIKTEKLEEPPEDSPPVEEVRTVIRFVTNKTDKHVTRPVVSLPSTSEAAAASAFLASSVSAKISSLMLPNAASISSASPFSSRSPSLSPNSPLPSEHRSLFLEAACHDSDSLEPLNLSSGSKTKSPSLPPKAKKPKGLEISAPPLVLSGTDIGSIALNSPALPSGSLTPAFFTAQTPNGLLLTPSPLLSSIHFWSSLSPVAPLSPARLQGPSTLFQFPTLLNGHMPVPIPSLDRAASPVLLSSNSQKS
How it was run: as §1

## TATGCT
[1]
  binding signal: 1.28 fold enrichment (6-mer frequency, TF over GST control)
[2]
  binding signal: 1.28 fold enrichment (6-mer frequency, TF over GST control)
[3]
  binding signal: 1.32 fold enrichment (6-mer frequency, TF over GST control)
[4]
  binding signal: 1.26 fold enrichment (6-mer frequency, TF over GST control)
[5]
  binding signal: 1.29 fold enrichment (6-mer frequency, TF over GST control)
[6]
  binding signal: 1.33 fold enrichment (6-mer frequency, TF over GST control)
[7]
  binding signal: 1.41 fold enrichment (6-mer frequency, TF over GST control)
[8]
  binding signal: 1.33 fold enrichment (6-mer frequency, TF over GST control)
[9]
  binding signal: 1.22 fold enrichment (6-mer frequency, TF over GST control)

## ATACAG
[1]
  binding signal: 1.16 fold enrichment (6-mer frequency, TF over GST control)
[2]
  binding signal: 1.11 fold enrichment (6-mer frequency, TF over GST control)
[3]
  binding signal: 1.29 fold enrichment (6-mer frequency, TF over GST control)
[4]
  binding signal: 1.16 fold enrichment (6-mer frequency, TF over GST control)
[5]
  binding signal: 1.13 fold enrichment (6-mer frequency, TF over GST control)
[6]
  binding signal: 1.16 fold enrichment (6-mer frequency, TF over GST control)
[7]
  binding signal: 1.12 fold enrichment (6-mer frequency, TF over GST control)
[8]
  binding signal: 1.15 fold enrichment (6-mer frequency, TF over GST control)
[9]
  binding signal: 1.07 fold enrichment (6-mer frequency, TF over GST control)

## ATTTCG
[1]
  binding signal: 1.24 fold enrichment (6-mer frequency, TF over GST control)
[2]
  binding signal: 1.25 fold enrichment (6-mer frequency, TF over GST control)
[3]
  binding signal: 1.29 fold enrichment (6-mer frequency, TF over GST control)
[4]
  binding signal: 1.25 fold enrichment (6-mer frequency, TF over GST control)
[5]
  binding signal: 1.3 fold enrichment (6-mer frequency, TF over GST control)
[6]
  binding signal: 1.35 fold enrichment (6-mer frequency, TF over GST control)
[7]
  binding signal: 1.29 fold enrichment (6-mer frequency, TF over GST control)
[8]
  binding signal: 1.37 fold enrichment (6-mer frequency, TF over GST control)
[9]
  binding signal: 1.21 fold enrichment (6-mer frequency, TF over GST control)

## CGATTT
[1]
  binding signal: 1.23 fold enrichment (6-mer frequency, TF over GST control)
[2]
  binding signal: 1.08 fold enrichment (6-mer frequency, TF over GST control)
[3]
  binding signal: 1.08 fold enrichment (6-mer frequency, TF over GST control)
[4]
  binding signal: 1.17 fold enrichment (6-mer frequency, TF over GST control)
[5]
  binding signal: 1.09 fold enrichment (6-mer frequency, TF over GST control)
[6]
  binding signal: 1.26 fold enrichment (6-mer frequency, TF over GST control)
[7]
  binding signal: 1.09 fold enrichment (6-mer frequency, TF over GST control)
[8]
  binding signal: 1.1 fold enrichment (6-mer frequency, TF over GST control)
[9]
  binding signal: 1.04 fold enrichment (6-mer frequency, TF over GST control)

## AATTTA
[1]
  binding signal: 1.17 fold enrichment (6-mer frequency, TF over GST control)
[2]
  binding signal: 1.3 fold enrichment (6-mer frequency, TF over GST control)
[3]
  binding signal: 1.24 fold enrichment (6-mer frequency, TF over GST control)
[4]
  binding signal: 1.19 fold enrichment (6-mer frequency, TF over GST control)
[5]
  binding signal: 1.24 fold enrichment (6-mer frequency, TF over GST control)
[6]
  binding signal: 1.19 fold enrichment (6-mer frequency, TF over GST control)
[7]
  binding signal: 1.2 fold enrichment (6-mer frequency, TF over GST control)
[8]
  binding signal: 1.4 fold enrichment (6-mer frequency, TF over GST control)
[9]
  binding signal: 1.16 fold enrichment (6-mer frequency, TF over GST control)

## TCAACC
[1]
  binding signal: 1.23 fold enrichment (6-mer frequency, TF over GST control)
[2]
  binding signal: 1.24 fold enrichment (6-mer frequency, TF over GST control)
[3]
  binding signal: 1.22 fold enrichment (6-mer frequency, TF over GST control)
[4]
  binding signal: 1.14 fold enrichment (6-mer frequency, TF over GST control)
[5]
  binding signal: 1.16 fold enrichment (6-mer frequency, TF over GST control)
[6]
  binding signal: 1.15 fold enrichment (6-mer frequency, TF over GST control)
[7]
  binding signal: 1.16 fold enrichment (6-mer frequency, TF over GST control)
[8]
  binding signal: 1.17 fold enrichment (6-mer frequency, TF over GST control)
[9]
  binding signal: 1.32 fold enrichment (6-mer frequency, TF over GST control)

## AGATCC
[1]
  binding signal: 1.05 fold enrichment (6-mer frequency, TF over GST control)
[2]
  binding signal: 1.12 fold enrichment (6-mer frequency, TF over GST control)
[3]
  binding signal: 1.09 fold enrichment (6-mer frequency, TF over GST control)
[4]
  binding signal: 1.15 fold enrichment (6-mer frequency, TF over GST control)
[5]
  binding signal: 1.1 fold enrichment (6-mer frequency, TF over GST control)
[6]
  binding signal: 1.12 fold enrichment (6-mer frequency, TF over GST control)
[7]
  binding signal: 1.03 fold enrichment (6-mer frequency, TF over GST control)
[8]
  binding signal: 1.18 fold enrichment (6-mer frequency, TF over GST control)
[9]
  binding signal: 1.1 fold enrichment (6-mer frequency, TF over GST control)
